A number with no mark means an inactive call. Results filed as inconclusive are left out. Where a call stands in place of a potency, no number is given. Calls of active or inactive are those of the source. Calls follow the shape of the dose curve; as a rule, active = well fitted curve in the direction sought with a large enough effect; inconclusive = small, poorly fitted or top-dose-only effect, or another doubt; inactive = no such curve, though single readings can be large; an effect the other way counts as inactive or inconclusive.
Experiments:
[1] = Cell Viability - H-4-II-E (AID 543);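 also: cells exposed to compound for 40 hours; nearly all actives have a fitted effect of over 35% in size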
Summary of the method: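 Luminescent ATP signal (CellTiter-Glo) served as the viability read-out, with cytotoxicity seen as a concentration-dependent ATP drop. Cells were treated for 40 hours in complete medium. AC50 values derive from Hill-equation modelling.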

[2] = Cell Viability - SH-SY5Y (AID 544); details: SH-SY5Y neuroblastoma cell viability; viability change, negative = cytotoxic: at 92.2 µM (top of the series);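 also: cells exposed to compound for 40 hours; nearly all actives have a fitted effect of over 55% in size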
Summary of the method: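 Luminescent ATP read-out (CellTiter-Glo) measures loss of viable SH-SY5Y neuroblastoma cells after 40 hr compound exposure at 37 °C. AC50 values derive from standard Hill modelling of qHTS concentration-response data.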

[3] = Cell Viability - Renal Proximal Tubule (AID 545);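 also: cells exposed to compound for 40 hours; nearly all actives have a fitted effect of over 40% in size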
Summary of the method: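 Rat kidney proximal tubule cells, freshly isolated; 1000 cells/well, 5 hr settle, compound 40 hr 37 °C. CellTiter-Glo 20 min RT, luminescence read. AC50 by standard Hill fit.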

[4] = Cell Viability - Mesenchymal (AID 546);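 also: cells exposed to compound for 40 hours before reading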
Summary of the method: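 Human kidney mesenchymal cells from normal renal glomeruli, 1000 cells/well, rested 5 hr at 37 °C, then treated 40 hr at 37 °C in complete medium. Cellular ATP read by CellTiter-Glo luminescence; AC50 from Hill-equation fits.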

[5] = Cellular Toxicity (caspase-3) Jurkat (AID 655); details: Jurkat caspase-3 activation, luminescence; caspase-3 activation: at 92.2 µM (top of the series), DMSO = 0%, tamoxifen = 100%;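 also: cells exposed to compound for 16 h at 37 °C before reading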
Summary of the method: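 Luminescent caspase-3/7 readout (aminoluciferin substrate cleavage) in human T-cell leukemia Jurkat cells after 16 hr compound exposure. Concentration-response normalized to DMSO and 100 uM tamoxifen; AC50 by standard Hill equation.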

[6] = Cellular Toxicity (caspase-3) HUV-EC-C (AID 656)
Summary of the method: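 Luminescent caspase-3/7 activation (aminoluciferin substrate cleavage) in HUV-EC-C cells after 16 hr compound exposure, 37°C. Signal normalized to DMSO basal and 100 uM tamoxifen as 100%; AC50 from concentration-response fitted with the Hill equation.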

[7] = Cellular Toxicity (caspase-3) SHSY5Y (AID 657);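 also: cells exposed to compound for 16 hours at 37 °C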
Summary of the method: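 Luminescent caspase-3/7 readout (aminoluciferin release) in SH-SY5Y cells after 16 h compound exposure in complete medium. Activity scaled between DMSO basal and 10 uM staurosporine as 100%; concentration-response fitted to Hill equation for AC50.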

[8] = Cellular Toxicity (caspase-3) BJ (AID 658);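 also: cells exposed to compound for 16 hours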
Summary of the method: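 BJ human foreskin fibroblasts, 1000 cells/well, treated 16 hours at 37 °C in complete medium; caspase 3/7 activity by Caspase-Glo luminescence after 1 hr at room temperature. Normalized to DMSO and 10 uM staurosporine; AC50 from Hill fits.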

[9] = Cellular Toxicity (caspase-3) MRC-5 (AID 659);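 also: cells exposed to compound for 16 h at 37 °C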
Summary of the method: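 MRC-5 human normal lung fibroblasts, 1500 cells/well, treated 16 h at 37 °C in complete medium. Caspase 3/7 measured by Caspase-Glo luminescence after 1 h at room temperature. Normalized to DMSO and 10 uM staurosporine; AC50 from Hill fit.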

[10] = Cellular Toxicity (caspase-3) HepG2 (AID 654);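 also: cells exposed to compound for 16 hours before reading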
Summary of the method: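 Cells plated 5 hr at 37 °C, compound added, incubated 16 hr at 37 °C. Caspase-Glo 3/7 reagent followed, 20 min at room temperature, then luminescence read. Activation scored as signal increase; AC50 from Hill fit.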

Structure (SMILES)	Potency [1]	Potency [2]	Potency [3]	Potency [4]	caspase-3 activation [5]	outcome [6]	outcome [7]	outcome [8]	outcome [9]	Potency [10]	viability change, negative = cytotoxic [2]
Cc1cccc2cccnc12	inactive	inactive	inactive	inactive	-0.137%	inactive	inactive	inactive	inactive		
CCc1ccccc1O	inactive	inactive	inactive	inactive	0.741%	inactive	inactive	inactive	inactive		
CC(=O)Nc1ccc(N)cc1	inactive	inactive	inactive	inactive		inactive	inactive	inactive	inactive	inactive	
CCOc1ccccc1N	inactive	inactive	inactive	inactive		inactive	inactive	inactive	inactive		
CC(=O)c1ccc([N+](=O)[O-])cc1	inactive	inactive	inactive	inactive		inactive	inactive	inactive	inactive	inactive	
c1ccc2[nH]cnc2c1	inactive	inactive	inactive	inactive	1.18%	inactive	inactive	inactive	inactive		
CC1CCC2CC1C2(C)C (centres undefined)	inactive	inactive	inactive	inactive	-1.25%	inactive	inactive	inactive	inactive		
O=C(O)c1ccc(CO)o1	inactive	inactive	inactive	inactive	1.29%	inactive	inactive	inactive	inactive		
Cc1ccc(C(=O)O)cc1	inactive	inactive	inactive	inactive	1.89%	inactive	inactive	inactive	inactive		
CCCOCC(C)OCC(C)O (centres undefined)	inactive	inactive	inactive	inactive	-2.41%	inactive	inactive	inactive	inactive		
C1CCCC1	inactive	inactive	inactive	inactive	-0.234%	inactive	inactive	inactive	inactive		
CC/C=C1/OC(=O)c2ccccc21	inactive	inactive	inactive	inactive	-0.618%	inactive	inactive	inactive	inactive		
CC/C=C/C#N	inactive	inactive	inactive	inactive	-0.0351%	inactive	inactive	inactive	inactive		
O=C1CCC(=O)O1	inactive	inactive	inactive	inactive	1.09%	inactive	inactive	inactive	inactive		
CCN(CC)c1cccc(O)c1	inactive	inactive	inactive	inactive		inactive		inactive	inactive	inactive	
CCCCC(CC)COCC1CO1 (centres undefined)	inactive	inactive	inactive	inactive		inactive	inactive	inactive	inactive		
COC(=O)CS	inactive	inactive	inactive	inactive	-2.15%	inactive		inactive	inactive		
C=C(C)C(=O)OCCCCCC	inactive	inactive	inactive	inactive	2.29%	inactive		inactive	inactive		
C=CCn1c(=O)n(CC=C)c(=O)n(CC=C)c1=O	inactive	inactive	inactive	inactive	-0.997%	inactive	inactive	inactive	inactive		
C=CC(=O)NC(C)C	inactive	inactive	inactive	inactive	-1.34%	inactive	inactive	inactive	inactive		

Structure (SMILES)	Potency [1]	Potency [2]	Potency [3]	Potency [4]	caspase-3 activation [5]	outcome [6]	outcome [7]	outcome [8]	outcome [9]	Potency [10]	viability change, negative = cytotoxic [2]
OC1CCCC1	inactive	inactive	inactive	inactive		inactive	inactive	inactive	inactive	inactive	
Nc1cccc(S(=O)(=O)O)c1	inactive	inactive	inactive	inactive		inactive		inactive	inactive	inactive	
O=Cc1ccc(CO)o1	inactive	inactive	inactive	inactive		inactive	inactive	inactive	inactive		
Cc1ccc(C)c(O)c1	inactive	inactive	inactive	inactive	0.228%	inactive	inactive	inactive	inactive		
CC(C)(O)CCC(C)(C)O	inactive	inactive	inactive	inactive	0.189%	inactive	inactive	inactive	inactive		
CCCCCNCCCCC	inactive	inactive	inactive	inactive	-1.44%	inactive	inactive	inactive	inactive		
ICCc1ccccc1	inactive		inactive	inactive		inactive	inactive	inactive	inactive	inactive	-96.6% (active)
Cc1ccc2cccnc2c1	inactive	inactive	inactive	inactive		inactive		inactive	inactive	inactive	
CSc1ccc(C=O)cc1	inactive	inactive	inactive	inactive		inactive	inactive	inactive	inactive	inactive	
C=C(C)C(N)=O	inactive	inactive	inactive	inactive		inactive	inactive	inactive	inactive	inactive	
c1ccc(Oc2ccccc2)cc1	inactive	inactive	inactive	inactive	0.819%	inactive	inactive	inactive	inactive		
C1CCC2OC2C1 (centres undefined)	inactive	inactive	inactive	inactive		inactive		inactive	inactive		
CCC(C)(C)C(=O)O	inactive	inactive	inactive	inactive	-0.0519%	inactive	inactive	inactive	inactive		
Nc1cccc(N)c1	inactive	inactive	inactive	inactive	0.427%	inactive	inactive	inactive	inactive		
CCN(Cc1ccccc1)c1ccccc1	inactive	inactive	inactive	inactive	1.93%	inactive	inactive	inactive	inactive		
CCCCCO	inactive	inactive	inactive	inactive		inactive	inactive	inactive	inactive	inactive	
O=Cc1ccccc1Cl	inactive	inactive		inactive	7.22%	inactive	inactive	inactive	inactive	inactive	
C=CCCCC	inactive	inactive	inactive		0.169%	inactive	inactive	inactive	inactive	inactive	
Cc1cccc(C(=O)O)c1	inactive	inactive	inactive			inactive	inactive	inactive	inactive	inactive	
CC(=O)C1(C)CC2=C(CCCC2(C)C)CC1C (centres undefined)	inactive	inactive	inactive		-0.117%	inactive	inactive	inactive	inactive		

Structure (SMILES)	Potency [1]	Potency [2]	Potency [3]	Potency [4]	caspase-3 activation [5]	outcome [6]	outcome [7]	outcome [8]	outcome [9]	Potency [10]	viability change, negative = cytotoxic [2]
NS(=O)(=O)O	inactive	inactive		inactive	0.859%	inactive	inactive	inactive	inactive	inactive	
NC(=O)c1cccc([N+](=O)[O-])c1	inactive	inactive		inactive	-0.315%	inactive	inactive	inactive	inactive	inactive	
CCCCC/C=C/C=C/C=O	inactive	inactive	inactive	inactive		inactive		inactive	inactive		
COCCOC(=O)c1ccccc1C(=O)OCCOC	inactive	inactive	inactive		0.0969%	inactive	inactive	inactive	inactive	inactive	
O=C(O)c1ccc(Cl)cc1Cl	inactive	inactive	inactive		-1.11%	inactive	inactive	inactive	inactive	inactive	
C/C=C1\CC2C=CC1C2 (centres undefined)	inactive	inactive		inactive	-1.14%	inactive	inactive	inactive	inactive	inactive	
O=C(O)c1ccc(Cl)c(Cl)c1	inactive	inactive	inactive		-1.55%	inactive	inactive	inactive	inactive	inactive	
Cc1ccc2c(c1[N+](=O)[O-])C(=O)c1ccccc1C2=O	inactive	inactive	inactive		-1.22%	inactive	inactive	inactive	inactive	inactive	
CCCCCCCCCCCCOCC1CO1 (centres undefined)	inactive	inactive	inactive		3.67%	inactive	inactive	inactive	inactive	inactive	
CCCCCCCCC/C=C/CC1CC(=O)OC1=O (centres undefined)	inactive	inactive		inactive	1.29%	inactive	inactive	inactive	inactive	inactive	
O=C(O)c1cc(Cl)cc(Cl)c1	inactive	inactive	inactive		-1.52%	inactive	inactive	inactive	inactive	inactive	
O=[N+]([O-])c1cccc(C(F)(F)F)c1	inactive	inactive	inactive		0.763%	inactive	inactive	inactive	inactive	inactive	
Cc1ccc(C)c(N)c1	inactive	inactive	inactive			inactive	inactive	inactive	inactive	inactive	
C=C(C)C(=O)OCCCCCCCCCC	inactive	inactive	inactive		-0.118%	inactive		inactive	inactive	inactive	
Cc1ccc(C)c([N+](=O)[O-])c1	inactive	inactive	inactive			inactive	inactive	inactive	inactive	inactive	
Cc1cc(C)cc(N)c1	inactive	inactive	inactive		0.537%	inactive	inactive	inactive	inactive	inactive	
CC(C)(C)OCC1CO1 (centres undefined)	inactive	inactive	inactive		0.113%	inactive	inactive	inactive	inactive	inactive	
CNC(=O)c1ccccc1	inactive	inactive	inactive		0.307%	inactive	inactive	inactive	inactive	inactive	
O=C(O)CNC(=O)c1ccc(CO)o1	inactive	inactive	inactive		-2.47%	inactive	inactive	inactive	inactive	inactive	

— PubChem BioAssay (NCATS)
